Screens (PubChem BioAssay)
Anthrax LF inh2: anthrax lethal factor protease inhibition; AID 588501; P15917; actives 0.12% (n = 360,000); inhibition, % at 10 µM; multiplex microsphere protease cleavage assay, LF
3CLpro inhibitor: SARS-CoV 3CLpro protease inhibition; recombinant SARS-CoV 3CLpro, quenched FRET peptide cleavage; inhibition, % at 6 µM; actives 0.14% (n = 290,000); AID 1706; in the data active means inhibition above about 12%
Autofluor counter: compound fluorescence in toxin protease inhibitor counterscreen. compound autofluorescence counterscreen, microsphere flow cytometry; stronger effect = higher value. fluorescence intensity (concentration not given with the values). actives 3.1% (n = 360,000); in the data active means fluorescence intensity above about 16000; inconclusive means no clear call, values can overlap the other calls
BoNT F protease: blocks Botulinum neurotoxin F light chain protease. actives 0.22% (n = 360,000). inhibition, % at 10 µM. Multiplex microsphere protease cleavage assay, flow cytometry; in the data active means inhibition above about 35%, passing the limit was not always enough; inconclusive means no clear call, values can overlap the other calls
VHR inh abs: inhibitors of human VHR1 phosphatase (DUSP3) | P51452 | recombinant VHR phosphatase, pNPP absorbance | inhibition, % at 13.3 µM | actives 0.52% (n = 290,000); in the data active means inhibition above about 50%
BoNT A protease: BoNT A light chain protease inhibition; multiplex microsphere protease substrate cleavage, flow cytometry; inhibition, % at 10 µM; actives 0.17% (n = 360,000); AID 588499
Of the large screens only hits and unclear results are named; the others gave an inactive call; ! = not confirmed by another sample. Sampled rows, rich in hits. Any-hit rate of the full collection: about 3.9%. Unless noted, no stated cut-off is given here; in the data, active means inhibition above about 30%; inconclusive means no clear call, values can overlap the other calls; inactive means below that.

Cc1ccc(C(C)NC(=O)c2ccc3c(c2)OCCO3)cc1C (configuration not stated)	VHR inh abs 55
O=[N+]([O-])c1cc(-c2cnc3ccccc3n2)ccc1Oc1ccc(F)cc1	Autofluor counter 20404, BoNT A protease inconclusive
CC(=O)NCCn1c(SCc2cccc([N+](=O)[O-])c2)nc2ccccc2c1=O	none
COc1cc(-c2noc(CCCC(=O)NC3CCCCC3)n2)cc(OC)c1OC	Autofluor counter 17180, BoNT A protease inconclusive
O=c1[nH]cnc2c1sc(=S)n2-c1ccccc1	Autofluor counter 22624
CCOC(=O)c1ccc(NC(=O)[C@@H]2CCC(=O)N2C2OC(=O)c3c2ccc(OC)c3OC)cc1 (some centres not stated)	none (no result: 3CLpro inhibitor, VHR inh abs)
CCCOc1ccc(NC(=O)CC2C(=O)N(CC)C(=S)N2Cc2cccs2)cc1 (configuration not stated)	Autofluor counter 21389
CC1=C/C(=N\NC(=S)Nc2cccnc2)CC(C)(C)C1	none
COc1ccc(NC(=O)CC2C(=O)N(C)C(=S)N2Cc2cccs2)cc1 (configuration not stated)	none
CCCOc1ccc(C(=O)NC(C)C(=O)O)cc1 (configuration not stated)	Autofluor counter 21313
COc1ccc(CNC(=O)COC(=O)c2cc(C)oc2C)cc1	none (no result: 3CLpro inhibitor, VHR inh abs)
NC(=O)c1cc2c3ccccc3ccn2c1-c1ccccc1	VHR inh abs 64
CC(=O)N/C(=C\c1ccccc1)C(=O)OCc1cccc(S(=O)(=O)N(C)C)c1	none
O=C(NCCc1ccccc1)C1CCCN(C(=O)NC2CCCCC2)C1 (configuration not stated)	Autofluor counter 22227, BoNT A protease inconclusive
CCc1ccc(C(=O)N2CCCC2)s1	Autofluor counter 16597, BoNT A protease inconclusive
Cc1nnc(-c2cnn(-c3ccccc3)c2N)n1Cc1ccncc1	Autofluor counter 20279, BoNT A protease inconclusive
O=P(c1ccccc1)(c1ccccc1)c1cc(S(=O)(=O)O)ccc1O	none
CCCOP(=O)(c1ccc(N(C)C)cc1)C(Nc1ccccc1)c1ccc(C)cc1 (configuration not stated)	BoNT F protease inconclusive, BoNT A protease inconclusive
CC1(C)N=C(c2ccc(Cl)cc2Cl)C(=O)N1	Autofluor counter 22553
COc1cc(NC(=O)COc2ccc(-n3ccnc3)cc2)cc(OC)c1	none
CCOC(=O)N1CCN(S(=O)(=O)c2ccc3c(c2)oc(=O)n3C)CC1	none
O=C(NC(=S)Nc1cccc(NC(=O)c2ccc(Cl)cc2Cl)c1)c1cccs1	none
O=C1N/C(=C/c2ccc(N3CCCC3)cc2)C(=O)N1c1ccccc1	none
O=C(CNC(=O)c1ccccc1F)OCCCOC(=O)CNC(=O)c1ccccc1F	Autofluor counter 30957 (no result: 3CLpro inhibitor, VHR inh abs)
CCOC(=O)c1c(S(=O)(=O)Nc2ccc(C)c(F)c2)c(C)n(C)c1C	none
COc1ccccc1CNC(=O)C1CCN(C(=O)N(C)C)CC1	Autofluor counter 20518
COc1ccc(C2=C(c3ccccc3)OC(OC)c3cc(F)ccc32)cn1 (configuration not stated)	none (no result: 3CLpro inhibitor, VHR inh abs)
Cc1ccc(/C=N/NC(=O)c2ccco2)s1	Autofluor counter 25160
Cc1ccc(C)c(S(=O)(=O)N2CCCOC2CNC(=O)C(=O)NCc2ccc3c(c2)OCO3)c1 (configuration not stated)	none
COc1ccc(C)cc1NC(=O)COCC(=O)O	Autofluor counter 20410
CCOC(=O)Cn1c(-c2cccnc2Cl)nc2cc(C)c(C)cc21	Autofluor counter 22326
CN(C)C(=O)c1ccc(NC(=O)c2cncc(Br)c2)cc1	Autofluor counter 21882
Cc1ccc(N/C(N)=N/c2nc(CSc3nnc(N)s3)cc(=O)[nH]2)cc1	VHR inh abs 53
FC(F)(F)c1nnc2c(Sc3ccccn3)nc3ccccc3n12	Autofluor counter 22962
CCOc1ccccc1CN1C(=O)c2ccccc2C1C(=O)NC(C)CC (configuration not stated)	none
COc1ccc(N(Cc2cc(=O)[nH]c3ccccc23)C(=O)c2ccco2)cc1	Autofluor counter 20241, BoNT A protease inconclusive
Cc1ccc(N(O)C(=O)NCCCCNC(=O)N(O)c2ccc(C)cc2)cc1	none
Cc1ccccc1C(=O)NNc1ccc([N+](=O)[O-])cc1	Autofluor counter 19390, BoNT A protease inconclusive
CC1=CC(C)=Nc2ccc(C)cc2N1	Autofluor counter 18983!
CC[n+]1c(/C=C2\Sc3ccccc3N2C)ccc2cccc(C)c21	BoNT A protease 62
COc1nc(N/N=C/c2ccccc2F)nc(N2CCCCC2)n1	Autofluor counter 22376
COCCCn1c(SCC(=O)NC2CCCC2)nnc1-c1ccco1	Autofluor counter 20908
CCCOc1ccc(C(=O)C(CN2CCOCC2)c2ccccc2)cc1 (configuration not stated)	none
Cc1ccc(C)c(-n2c(N)c(C(N)=O)sc2=S)c1	none (no result: VHR inh abs)
CC(=O)Nc1ccc(N2C(C(C)=O)=NN(c3ccccc3)C2c2cccs2)cc1 (configuration not stated)	Autofluor counter 19872
COc1ccc(/C=C/C(=O)NCCOc2ccccc2OC)cc1	none
CC1(C)Cc2c(cnn2-c2cccc(F)c2)C(NC(=O)C2CCOCC2)C1 (configuration not stated)	none
CCOC(=O)/C(C(N)=NCc1ccco1)=C(/O)c1ccccc1	Autofluor counter 23453
CCN(CC)NC(=S)Nc1ccccc1	Autofluor counter 22619
CC1(C)CC(NC(=O)C23CCC(C)(/C(=N/O)C2)C3(C)C)CC(C)(C)N1 (configuration not stated)	Autofluor counter 22387, BoNT A protease inconclusive
Cc1cc(C)c(S(=O)(=O)Nc2cccnc2)c(C)c1	Autofluor counter 22484
O=C(CN(Cc1ccccc1)C(=O)CNS(=O)(=O)c1ccc(F)cc1)NCc1ccco1	none
Cc1cc(C)c(C)c(OCc2nc(-c3cccnc3)no2)c1	Autofluor counter 21478
CSc1ccccc1C(=O)NCC1CCCO1 (configuration not stated)	Autofluor counter 18506
CCOCC(=O)Nc1nnc(COCC)s1	BoNT F protease inconclusive
Cc1ccc(S(=O)(=O)N(C)c2ccc(C(=O)N(C)Cc3nc4ccccc4c(=O)[nH]3)cc2)cc1	none (no result: 3CLpro inhibitor, VHR inh abs)
COc1ccc(Cn2nnnc2C(c2cc3cc(C)ccc3[nH]c2=O)N2CCN(C)CC2)cc1 (configuration not stated)	none
O=c1nc2ccccc2c2n1CC(CN1CCN(c3cccc(Cl)c3)CC1)N2 (configuration not stated)	Autofluor counter 17652
COCCCn1c(SCC(=O)N2CCCCC2C)nnc1-c1ccco1 (configuration not stated)	Autofluor counter 16205
Cc1ncc(CN2CCC(C(=O)Nc3cccc(-c4cscn4)c3)CC2)cn1	none
Cc1ccc(C(=O)C[n+]2cc(Br)cc(Br)c2)cc1[N+](=O)[O-]	none
COc1ccc(N/C(N)=N/c2nc(CSc3ccc(C)cc3)cc(=O)[nH]2)cc1	none
CCOc1cc(C=O)ccc1OCCCN1C(=O)NC(C)(C)C1=O	Autofluor counter 22259
COc1ccc(C2CC(=O)CC(=O)C2n2cncn2)cc1 (configuration not stated)	Autofluor counter 21795
